From PubChem BioAssay (NCI) come the findings set out here.

Test [1] in a line: NCI Yeast Anticancer Drug Screen. Data for the rad50 strain (AID 155).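 Also: 0% = growth of vehicle-only cultures of the same strain.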 To be noted: S. cerevisiae rad50 strain growth inhibition, hits give high values. Summed up: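 Yeast carrying a defined DNA repair defect were exposed to test compounds, and growth was compared with vehicle-treated controls to give percent inhibition.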
A short description of test [2]: NCI Yeast Anticancer Drug Screen. Data for the mec2-1 strain (AID 157). The conditions noted are these: S. cerevisiae mec2-1 strain, hits give high values. Put shortly:
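Yeast mec2-1 mutant treated with compound. Readout: growth inhibition vs vehicle controls.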

Test [3] in a line: NCI Yeast Anticancer Drug Screen. Data for the sgs1 mgt1 strain (AID 161).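 Also: 0% = growth of cultures given vehicle only.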 The conditions noted are these: S. cerevisiae sgs1 mgt1 strain, hits give high values. Summed up: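 Mutant yeast exposed to compound; growth scored against vehicle-only wells.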
The nature of test [4]: NCI Yeast Anticancer Drug Screen. Data for the cln2 rad14 strain (AID 165).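 Also: 0% = growth equal to vehicle treated cultures.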 To be noted: S. cerevisiae cln2 rad14 strain, hits give high values. Put shortly: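 cln2 rad14 yeast strain; compound exposure; growth inhibition read vs vehicle controls.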
Test [5] in a line: NCI Yeast Anticancer Drug Screen. Data for the bub3 strain (AID 167). To be noted: S. cerevisiae bub3 mutant strain, hits give high values. Put shortly:
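Compounds were applied to a genetically altered yeast strain carrying a cell-cycle control defect. Growth inhibition was scored against vehicle-treated controls.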

Test [6] in a line: NCI Yeast Anticancer Drug Screen. Data for the mlh1 rad18 strain (AID 175). To be noted: S. cerevisiae mlh1 rad18 strain growth inhibition, hits give high values. Summed up:
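Yeast w/ defined DNA-repair lesions; compound exposure; growth vs vehicle controls → % inhibition.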

[7] abbreviates: at 5.0 µM (retest, dose inferred, filed as 0.5).
Setting [8] is: at 50.0 µM (retest, dose inferred, filed as 5.0).

Compounds without any hit were thinned out: in the full panel of roughly 79,000, 15% have a hit. Values without a mark were called inactive. The source made the active and inactive calls. Rule as the data show it: active = growth inhibition above about 70%; inactive = the rest.

For the molecule `O=S(=O)(Sc1ccccc1)c1ccccc1`, the growth inhibition is 13% in test [1] (setting [7]); 98% (active) in test [1] (setting [8]); 79% (active) in test [1] (at 50.0 µM); 11% in test [2] (setting [7]); 99% (active) in test [2] (setting [8]); 99.1% (active) in test [2] (at 50.0 µM). Moreover, the growth inhibition in test [3] (setting [7]) was 16%; in test [3] (setting [8]), 99% (active); in test [3] (at 50.0 µM), 99.3% (active); in test [4] (setting [7]), 5%; in test [4] (setting [8]), 99% (active); in test [4] (at 50.0 µM) it was 97% (active). Further, the growth inhibition in test [5] (setting [7]) was 16%; in test [5] (setting [8]) it was 99% (active); in test [5] (at 50.0 µM), 97.3% (active); in test [6] (setting [7]), 20%; in test [6] (setting [8]), 99% (active); in test [6] (at 50.0 µM) it was 99% (active).
`O=C(Cc1nc2ccc([N+](=O)[O-])cc2[nH]c1=O)C(=O)Nc1cc(Cl)c(Cl)cc1Cl`: the growth inhibition in test [1] (setting [7]) is -16%; in test [1] (setting [8]) it was -2%; in test [1] (at 50.0 µM) it was 8.05%; in test [2] (setting [7]), -16%; in test [2] (setting [8]) it was -7%; in test [2] (at 50.0 µM), -5.45%. In addition, the growth inhibition in test [3] (setting [7]) is -7%; in test [3] (setting [8]), -15%; in test [3] (at 50.0 µM), -6.05%; in test [4] (setting [7]), -25%; in test [4] (setting [8]) it was -6%; in test [4] (at 50.0 µM), 6.65%. Further, the growth inhibition in test [5] (setting [7]) was -16%; in test [5] (setting [8]) it was 2%; in test [5] (at 50.0 µM), 23.9%; in test [6] (setting [7]), -4%; in test [6] (setting [8]), -13%; in test [6] (at 50.0 µM), 26.1%.
Regarding `O=C1c2ccc(O)c(O)c2C(=O)c2c(O)ccc(O)c21`, the growth inhibition in test [1] (setting [7]) is 84% (active); in test [1] (setting [8]) it was 95% (active); in test [1] (at 50.0 µM), 73.2% (active); in test [2] (setting [7]), 74% (active); in test [2] (setting [8]) it was 95% (active); in test [2] (at 50.0 µM) it was 55.5%. For the same molecule, the growth inhibition is 92% (active) in test [3] (setting [7]); 95% (active) in test [3] (setting [8]); 67.6% in test [3] (at 50.0 µM); 34% in test [4] (setting [7]); 93% (active) in test [4] (setting [8]); 56% in test [4] (at 50.0 µM). Also, the growth inhibition is 85% (active) in test [5] (setting [7]); 93% (active) in test [5] (setting [8]); 72% (active) in test [5] (at 50.0 µM); 91% (active) in test [6] (setting [7]); 95% (active) in test [6] (setting [8]); 77.8% (active) in test [6] (at 50.0 µM).
Take `O=C(CC(O)c1ccccc1)Sc1ccccc1` (stereo not given): the growth inhibition is -1% in test [1] (setting [7]); 13% in test [1] (setting [8]); 72% (active) in test [1] (at 50.0 µM); -2% in test [2] (setting [7]); 8% in test [2] (setting [8]); 50% in test [2] (at 50.0 µM). Also, the growth inhibition in test [3] (setting [7]) is 1%; in test [3] (setting [8]), 42%; in test [3] (at 50.0 µM) it was 63.1%; in test [4] (setting [7]), -2%; in test [4] (setting [8]), -7%; in test [4] (at 50.0 µM), -9.2%. For the same molecule, the growth inhibition in test [5] (setting [7]) is -6%; in test [5] (setting [8]), 4%; in test [5] (at 50.0 µM) it was 80% (active); in test [6] (setting [7]) it was -8%; in test [6] (setting [8]), 20%; in test [6] (at 50.0 µM), 74% (active).
Turning to `O=c1oc(-c2ccccc2Br)ns1`, the growth inhibition in test [1] (setting [7]) was 0%; in test [1] (setting [8]) it was 99% (active); in test [1] (at 50.0 µM), 98.8% (active); in test [2] (setting [7]), 3%; in test [2] (setting [8]), 100% (active); in test [2] (at 50.0 µM), 99.6% (active). In addition, the growth inhibition in test [3] (setting [7]) is 9%; in test [3] (setting [8]), 99% (active); in test [3] (at 50.0 µM) it was 99.4% (active); in test [4] (setting [7]), 4%; in test [4] (setting [8]), 99% (active); in test [4] (at 50.0 µM), 89.8% (active). Also, the growth inhibition in test [5] (setting [7]) was -8%; in test [5] (setting [8]) it was 99% (active); in test [5] (at 50.0 µM), 97.5% (active); in test [6] (setting [7]), 6%; in test [6] (setting [8]), 99% (active); in test [6] (at 50.0 µM), 99.3% (active).
As to `Cc1ccc2[nH]c3cc4ccncc4cc3c2c1`, the growth inhibition in test [1] (setting [7]) is -127%; in test [1] (setting [8]), 95% (active); in test [1] (at 50.0 µM) it was 48.5%; in test [2] (setting [7]), 30%; in test [2] (setting [8]), 95% (active); in test [2] (at 50.0 µM) it was 98.6% (active). Moreover, the growth inhibition is -15% in test [3] (setting [7]); 94% (active) in test [3] (setting [8]); 3.7% in test [3] (at 50.0 µM); 35% in test [4] (setting [7]); 96% (active) in test [4] (setting [8]); 96.7% (active) in test [4] (at 50.0 µM). Also, the growth inhibition in test [5] (setting [7]) was 47%; in test [5] (setting [8]), 96% (active); in test [5] (at 50.0 µM) it was 97.2% (active); in test [6] (setting [7]), 40%; in test [6] (setting [8]), 95% (active); in test [6] (at 50.0 µM), 49.9%.
For the molecule `FC(F)(F)c1cccc(N2CCN(c3c4c(nc5ccccc35)CCCCC4)CC2)c1`, the growth inhibition in test [1] (setting [7]) was -4%; in test [1] (setting [8]), 96% (active); in test [1] (at 50.0 µM), 95.5% (active); in test [2] (setting [7]) it was 4%; in test [2] (setting [8]), 99% (active); in test [2] (at 50.0 µM), 97.7% (active). The growth inhibition was 11% in test [3] (setting [7]); 98% (active) in test [3] (setting [8]); 93.8% (active) in test [3] (at 50.0 µM); -14% in test [4] (setting [7]); 96% (active) in test [4] (setting [8]); 95.5% (active) in test [4] (at 50.0 µM). For the same molecule, the growth inhibition in test [5] (setting [7]) was -4%; in test [5] (setting [8]), 97% (active); in test [5] (at 50.0 µM) it was 92% (active); in test [6] (setting [7]), 22%; in test [6] (setting [8]) it was 98% (active); in test [6] (at 50.0 µM), 95.7% (active).
Take `O=C(/C=C/c1ccccc1)NOC(=O)/C=C/c1ccccc1`: the growth inhibition is 42% in test [1] (setting [7]); 93% (active) in test [1] (setting [8]); 97.5% (active) in test [1] (at 50.0 µM); 34% in test [2] (setting [7]); 95% (active) in test [2] (setting [8]); 99.2% (active) in test [2] (at 50.0 µM). Further, the growth inhibition in test [3] (setting [7]) was 66%; in test [3] (setting [8]), 94% (active); in test [3] (at 50.0 µM) it was 98.9% (active); in test [4] (setting [7]), 25%; in test [4] (setting [8]), 91% (active); in test [4] (at 50.0 µM), 98.5% (active). Further, the growth inhibition was 34% in test [5] (setting [7]); 92% (active) in test [5] (setting [8]); 99% (active) in test [5] (at 50.0 µM); 42% in test [6] (setting [7]); 93% (active) in test [6] (setting [8]); 98.5% (active) in test [6] (at 50.0 µM).
Take `CCCCCCCCCCn1cc[nH]c1=S`: the growth inhibition in test [1] (setting [7]) is 47%; in test [1] (setting [8]), 99% (active); in test [1] (at 50.0 µM), 99% (active); in test [2] (setting [7]) it was 47%; in test [2] (setting [8]), 99% (active); in test [2] (at 50.0 µM), 99.2% (active). The growth inhibition is 72% (active) in test [3] (setting [7]); 99% (active) in test [3] (setting [8]); 99.3% (active) in test [3] (at 50.0 µM); 18% in test [4] (setting [7]); 99% (active) in test [4] (setting [8]); 98.8% (active) in test [4] (at 50.0 µM). Besides, the growth inhibition in test [5] (setting [7]) was 72% (active); in test [5] (setting [8]) it was 99% (active); in test [5] (at 50.0 µM) it was 99.2% (active); in test [6] (setting [7]), 59%; in test [6] (setting [8]), 98% (active); in test [6] (at 50.0 µM), 99.3% (active).
On to `O=C(/C=C(/c1ccccc1)P(=O)(c1ccccc1)c1ccccc1)c1ccccc1`, for which the growth inhibition in test [1] (setting [7]) is -2%; in test [1] (setting [8]) it was 97% (active); in test [1] (at 50.0 µM), 97.9% (active); in test [2] (setting [7]), -15%; in test [2] (setting [8]), 97% (active); in test [2] (at 50.0 µM) it was 98.6% (active). The growth inhibition is -5% in test [3] (setting [7]); 97% (active) in test [3] (setting [8]); 98.8% (active) in test [3] (at 50.0 µM); -4% in test [4] (setting [7]); 71% (active) in test [4] (setting [8]); 97.8% (active) in test [4] (at 50.0 µM). The growth inhibition is -5% in test [5] (setting [7]); 86% (active) in test [5] (setting [8]); 97.8% (active) in test [5] (at 50.0 µM); 15% in test [6] (setting [7]); 99% (active) in test [6] (setting [8]); 98.6% (active) in test [6] (at 50.0 µM).
